These results are taken from PubChem BioAssay (NCATS).

Inconclusive results are not listed. A number with no mark means an inactive call. Calls of active or inactive are those of the source. Calls come from the whole dose curve; as a rule, active = well fitted inhibition curve with a large enough effect; inconclusive = small, poorly fitted or top-dose-only effect; inactive = flat fitted curve, though single readings scatter. Where a SMILES comes first, the peptide text is derived from it. Bridges are numbered along the chain shown (N, C = ends).
% is set by controls: 0 for no effect and ±100 for the full control effect; potency is the fitted concentration of half-maximal effect.

The assay is described as follows: P-glycoprotein substrates identified in KB-8-5-11 adenocarcinoma cell line, qHTS therapeutic library screen (AID 1346987). Note: nearly all actives have a fitted effect of over 65% in size. To be noted: KB-8-5-11 (P-gp overexpressing) viability, CellTiter-Glo, 72 h; series mostly up to 44.5 µM; activity change, negative = cytotoxicity: at the top concentration. In a few lines: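 Luminescence from CellTiter-Glo, read 5 min after addition, quantified survival of KB-8-5-11 (P-gp-overexpressing) cells exposed to compounds for 72 h. AC50 was derived from concentration-response curves.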
Regarding `CCC(C)C(=O)O[C@H]1[C@H](O)[C@@]2(COC(C)=O)C(CC1(C)C)C1=CCC3[C@@]4(C)CC[C@H](O[C@@H]5O[C@H](C(=O)O)[C@@H](O)[C@H](O)[C@H]5O)[C@@](C)(CO)C4CC[C@@]3(C)[C@]1(C)C[C@@H]2O` (stereo not given in full), the activity change, negative = cytotoxicity is -11.3% [at 9.29 µM].

Consider `C/C(=C\CCC(C)C1=CCC2(C)OC3=C(CC12)C(=O)C(O)CC3)CO` (stereo not given), for which the “activity change, negative = cytotoxicity” value is -33.2%.

For `O=C(Nc1cnc(Cl)nc1)c1ccc(F)c(F)c1`, the “activity change, negative = cytotoxicity” value was 2.18%.

Take `C=C1C(=O)O[C@@H]2/C=C(\C)CC/C=C(/C=O)[C@H](OC)[C@@H](OC(=O)C(C)C)[C@@H]12`: the “activity change, negative = cytotoxicity” value was -3.84%.

As for `COc1ccc(CN2CCN(C(=O)CCNC(=O)c3ccc(C(C)(C)C)cc3)CC2)cc1`, the “activity change, negative = cytotoxicity” value is -27%.

As for `Cc1cc(F)ccc1-c1nc(NCCN=C(N)NC#N)nc2c1ccc(=O)n2-c1c(F)cccc1F`, the “activity change, negative = cytotoxicity” value is -6.45%.

`CCC(C)C(=O)O[C@H]1[C@@H](OC(=O)c2ccoc2)C[C@](C)(O)[C@]23OC(C)(C)[C@H](C[C@H](OC(=O)c4ccoc4)[C@]12COC(C)=O)[C@H]3OC(C)=O` (stereo not given in full): the “activity change, negative = cytotoxicity” value was -7.52% [at 17.3 µM].

For the compound `CCN(CC)C(=O)c1ccc(Nc2nc(OCC3CCCCC3)c3[nH]cnc3n2)cc1`, the Potency is 18.4 µM (active).

As for `CC(C)(C)c1ccc(C(=O)Nc2cn3cc(-n4ccnc4)ccc3n2)cc1`, the “activity change, negative = cytotoxicity” value was -2.11%.

Consider `CCN(CC)CCOC(=O)c1ccc(N)cc1Cl`, for which the “activity change, negative = cytotoxicity” value is -1.18%.

In the case of `COc1ccc2nccc(C(=O)CC[C@@H]3CCN(CC#Cc4cc(F)cc(F)c4F)C[C@@H]3C(=O)O)c2c1`, the compound was called inactive.

With `COc1cc(N2CCC(N)CC2)ccc1Nc1ncc(Cl)c(-c2c[nH]c3ccccc23)n1`, the Potency was 4.11 µM (active).

As for `Cn1ncnc1[C@H]1c2n[nH]c(=O)c3cc(F)cc(c23)N[C@@H]1c1ccc(F)cc1`, the “activity change, negative = cytotoxicity” value is -15.9% [at 17.3 µM].

As to `CCOC(=O)COc1ccc2c(=O)cc(-c3ccccc3)oc2c1`, the Potency entry is “inactive”.

Take `C[C@@H]1O[C@@H](O[C@H]2[C@@H]3C=CO[C@@H](O[C@@H]4O[C@H](CO)[C@@H](O)[C@H](O)[C@H]4O)[C@@H]3[C@@]3(CO)O[C@@H]23)[C@H](O)[C@H](OC(=O)/C=C/c2ccccc2)[C@H]1O`: the “activity change, negative = cytotoxicity” value was 1.2% [at 17.3 µM].

As for `COc1ccc2nc3n[nH]c(C)c3c(NCCOCCO)c2c1`, the “activity change, negative = cytotoxicity” value is 2.13%.

With `OC1C=C2C3CN(Cc4cc5c(cc43)OCO5)C2CC1O` (stereo not given), the Potency is 13 µM (active).

`NCCCC[C@H](NC(=O)[C@@H]1CCCN1C(=O)[C@@H]1CSSC[C@H](NC(=O)CNC(=O)CNC(=O)CN)C(=O)N[C@@H](Cc2ccc(O)cc2)C(=O)N[C@@H](Cc2ccccc2)C(=O)N[C@@H](CCC(N)=O)C(=O)N[C@@H](CC(N)=O)C(=O)N1)C(=O)NCC(N)=O` (H-GGGCYFQNCPKG-NH2; disulfide 4-9): the “activity change, negative = cytotoxicity” value was -10.6%.

As for `CC1(C)SCCN(S(=O)(=O)c2ccc(Oc3ccncc3)cc2)[C@H]1C(=O)NO`, the “activity change, negative = cytotoxicity” value was -5.29%.

Consider `O=C(Nc1cc(C(F)(F)F)cc(C(F)(F)F)c1)c1cnc(Cl)nc1C(F)(F)F`, for which the Potency was 16.4 µM (active).

Regarding `COC(=O)c1ccnc(-c2cc(C(=O)Nc3ccc(C4(N)CC4)cc3)ccn2)c1`, the “activity change, negative = cytotoxicity” value was -4.31%.

On to `Cc1cc(-c2cnc(N)c3c(-c4ccc5scnc5c4)csc23)n(C)n1`, for which the Potency is 8.2 µM (active).

On to `CCN(CC)c1ccc(N=Nc2ccc(S(=O)(=O)N(C)C)cc2)c(S(=O)(=O)NCC[n+]2ccccc2)c1`, for which the “activity change, negative = cytotoxicity” value was -5.15%.

Take `CN(C)C(=O)COC(=O)c1cc(-c2ccc(C3CCNCC3)cc2)c2ccc(-c3ccc(C(F)(F)F)cc3)cc2c1`: the Potency is 18.4 µM (active).

On to `Cc1cc2c(N3CCCC3)nc(N3CCCC3)nc2n1C`, for which the “activity change, negative = cytotoxicity” value was -13.7%.
